The record followed here is article PMC4552634, “A New Set of Chemical Starting Points with Plasmodium falciparum Transmission-Blocking Potential for Antimalarial Drug Discovery” (PLoS ONE, 2015).

The campaign covered roughly 13,000 compounds. About 3,200 (25%) showed an effect of 50% or more. The list shows a part of the results.

For the experiment, the system named is P. falciparum stage V gametocytes. More on the design: BacTiter-Glo ATP luminescence viability of purified stage V gametocytes in 384-well plates, per cent inhibition versus DMSO. The settings on record: 48 h, 5 µM; inhibitor.
As to `COc1ccc(-n2ccnc2SCC(=O)Nc2cc(C(F)(F)F)ccc2Cl)c(OC)c1` [TCMDC-123822], the “% Inhibition” value is listed as 7.482%.
With `Nc1ccc2[nH]cc(C3CCN(CC4CCN(C(=O)/C=C/c5ccc(Cl)c(Cl)c5)CC4)CC3)c2n1` [TCMDC-140061], the “% Inhibition” value worked out at 100.1%.
As for `O=C(NC1CCN(Cc2ccccc2)CC1)c1ccc(-c2nc3cc(F)c(F)cc3[nH]2)s1` [TCMDC-140452], the “% Inhibition” value is listed as 7.821%.
`O=C(/C=C/c1ccc(Cl)c(Cl)c1)NCCCCCN1CCCC(CNS(=O)(=O)c2ccc(F)cc2)C1` (stereo not drawn) [TCMDC-139596]: the “% Inhibition” value turned out to be 59.41%.
For the molecule `CC(C)N(CCOc1ccc2c(c1)N(C(=O)Nc1ccc(Cl)c(Cl)c1)CC2)C(C)C` [TCMDC-140254], the “% Inhibition” value is listed as 8.096%.
Regarding `COc1cc(OC)cc(-c2nn(-c3ccc([N+](=O)[O-])cc3Cl)c(=S)n2CC2CCCO2)c1` (stereo not drawn) [TCMDC-135129], the “% Inhibition” value is 88.54%.
On to `O=C(Nc1cccc(CN2CCN(C(=O)c3ccccc3)CC2)c1)c1ccco1` [TCMDC-136321], for which the “% Inhibition” value was -15.6%.
For the molecule `Cc1cc(NC(=O)Nc2cccc(Cl)c2Cl)c2ccccc2n1` [TCMDC-138971], the “% Inhibition” value amounted to 10.53%.
Regarding `NC(=O)c1ccc(NCC(=O)Nc2cccc(-c3cccc(-c4nc5ccc(F)cc5[nH]4)c3)c2)cc1` [TCMDC-132163], the “% Inhibition” value is listed as 90.29%.
Turning to `COc1cc(Nc2nccc(N3CCC(NS(=O)(=O)c4ccc(NC(C)=O)cc4)CC3)n2)cc(OC)c1OC` [TCMDC-133634], the “% Inhibition” value came to -31.03%.
`CC1CC(C)CN(CC(O)CNC(=O)Nc2ccc(Br)cc2)C1` (stereo not drawn) [TCMDC-134636]: the “% Inhibition” value came out at 5.991%.
In the case of `N#Cc1ccc2nc(-c3cc(-c4cccc(F)c4)cnc3N)[nH]c2c1` [TCMDC-133133], the “% Inhibition” value was -54.5%.
For `COc1ccc(Nc2nccc(N3CCC(NC(=O)C(C)c4ccc(Cl)cc4)C3)n2)cc1` (stereo not drawn) [TCMDC-133612] the value was -10.01%; for `CCc1ccc(OCCCON2C(N)=NC(N)=NC2(C)C)cc1` [TCMDC-131321], 2.956%.
On to `COc1ccc2c(NN=Cc3cccc(C)n3)ccnc2c1` [TCMDC-142031], for which the “% Inhibition” value was -34.06%.
For `COc1ccc(Nc2nccc(N3CCC(NC(=O)c4cccc(NC(C)=O)c4)C3)n2)cc1` (stereo not drawn) [TCMDC-133611] the value was -20.16%.
Under `CCc1cc2c(=O)c(-c3nc(C)cs3)c(N)oc2c(CN2CCCCC2)c1O` [TCMDC-124016] stands 0.6377%; under `CCOC(=O)c1ccc(N2CCN(c3cc(Cl)ccc3C)CC2)c(NC(=O)Nc2ccc(Cl)c(Cl)c2)c1` [TCMDC-124007], -37.8%; under `Cc1nnsc1C(=O)Nc1cccc(-c2ccc(-c3nc4ccccc4[nH]3)s2)c1` [TCMDC-137079], 9.217%.
In the case of `N#Cc1cccc(C(=O)Nc2cccc(-c3ccc(C(=O)NCCCN4CCOCC4)cc3)c2)c1` [TCMDC-133694], the “% Inhibition” value worked out at -17.34%.
Regarding `COc1ccc2cc(-c3nc(-c4c(Cl)cccc4Cl)[nH]c3-c3ccnc(NCCC4CCCN4C)c3)ccc2c1` (stereo not drawn) [TCMDC-141248], the “% Inhibition” value is 70.07%.
With `O=C(NC1CCCCC1)N(Cc1cccc(-c2ccc(CNCc3ccc4c(c3)OCO4)cc2)c1)C1CCN(Cc2ccccc2)CC1` [TCMDC-140632], the “% Inhibition” value worked out at 106.9%.
With `CN1CC=C(c2c[nH]c3ccc(Oc4ccccc4)cc23)CC1` [TCMDC-138966], the “% Inhibition” value is listed as 12.83%.
For the molecule `Oc1ccc2[nH]c(-c3ccc(OC(F)(F)F)cc3)nc2c1CNC1CCCC1` [TCMDC-136530], the “% Inhibition” value is recorded as -82.26%.
Take `CC(C)Cn1c(Sc2ccc(C#N)c([N+](=O)[O-])c2)nnc1-c1cccs1` [TCMDC-135575]: the “% Inhibition” value was 26.53%.
As for `COc1ccc2c(c1)OC(C)(C)CC2=NOS(=O)(=O)c1ccc(C)cc1` [TCMDC-131772], the “% Inhibition” value was -0.3703%.
In the case of `O=C(C=Cc1ccc(F)c(Br)c1)N1CCC(CN2CCC(c3c[nH]c4ccccc34)CC2)CC1` [TCMDC-139914], the “% Inhibition” value worked out at -25.75%.
As to `CC(=O)c1c(Nc2c(C)cc(C)cc2C)oc(C)cc1=O` [TCMDC-125654], the “% Inhibition” value is given as 7.725%.
For `CN(CCCN(C)c1cc(NC(=O)c2ccc(F)cc2)ccn1)Cc1cccc(F)c1` [TCMDC-135041] the value was -7.091%; for `N#Cc1c(N2CCN(c3ccc(F)cc3)CC2)nc(N)c2c(N)nc3c(c12)CC(=O)N3C1CC1` [TCMDC-124490], 43.84%; for `Cc1ccc(-c2noc(COc3ccccc3C(=O)NC3CCCC3)n2)cc1` [TCMDC-124748], 47.39%.
As to `Fc1ccc(-c2cc(NCCCn3ccnc3)nc(-c3cccnc3)n2)cc1` [TCMDC-123785], the “% Inhibition” value was 9.204%.
For `Cc1ccc(CN2CCN(c3cc4c(cc3Cl)CCN4C(=O)Cc3ccc(NC(=O)c4ccc(C(F)(F)F)cc4)cc3)CC2)cc1` [TCMDC-139509] the value was 28.44%.
On to `O[C@@H](c1cc(C(F)(F)F)nc2c(C(F)(F)F)cccc12)[C@H]1CCCCN1` [TCMDC-124288], for which the “% Inhibition” value turned out to be 25.8%.
Take `COc1cc(NC(=O)c2nn(CCCN3CCC(N4CCCC4)CC3)cc2-c2ccc(Cl)c(Cl)c2)cc(OC)c1OC` [TCMDC-141725]: the “% Inhibition” value is 29.9%.
With `O=C(NC1CCN(CC2(c3ccccc3)CCCC2)CC1)c1[nH]ncc1Cl` [TCMDC-124836], the “% Inhibition” value was found to be 56.38%.
Consider `COc1ccc(C2N=C(N)N=C(N)N2c2ccc(Cl)cc2)cc1OC` (stereo not drawn) [TCMDC-123670], for which the “% Inhibition” value is recorded as -7.954%.
With `Cc1cc(C2CCN(CCCCNC(=O)c3ccc(-c4ccc(C#N)cc4)cc3)CC2)c(C)cc1OCCO` [TCMDC-138827], the “% Inhibition” value was determined as -59.1%.
For the molecule `Oc1cccc2ccc(Nc3ccccn3)nc12` [TCMDC-125567], the “% Inhibition” value turned out to be 43.59%.
For the molecule `COc1ccc2ncc(F)c(CCN3CCC[C@H](CNCc4ccc5c(n4)NC(=O)CS5)C3)c2n1` [TCMDC-136318], the “% Inhibition” value was found to be 98.5%.
Under `CC(C)N(Cc1ccccc1)C(=O)CN1C(=O)COc2ccc(S(=O)(=O)N3CCCCCC3)cc21` [TCMDC-124755] stands -21.1%.
For `COc1cc(NC(=O)/C=C/c2ccccc2OC(F)(F)F)cc(OCCN2CCCCC2)c1` [TCMDC-140931] the value was -34.24%; for `COc1cccc(-c2cccc(NC(=O)C3CCN(Cc4ccc(O)cc4)CC3)c2)c1` [TCMDC-124692], 72.66%; for `O=C(Nc1ccc(C(F)(F)F)cc1)c1ccc(S(=O)(=O)NC2CCN(Cc3ccccc3)C2)cc1` (stereo not drawn) [TCMDC-133675], 7.046%.
As to `CCNc1cc(C(=O)N[C@@H](Cc2ccccc2)[C@H](O)CNC2CCC(C(C)(C)C)CC2)cc(N2CCCC2=O)c1` (stereo partly drawn) [TCMDC-138903], the “% Inhibition” value amounted to 47.86%.
Turning to `Cc1cccc2[nH]c(-c3ccc(-c4cccc(CNCCCN5CCCC5=O)c4)cc3)nc12` [TCMDC-132758], the “% Inhibition” value is 19.9%.
With `COc1ccccc1-c1cccc2c(NC(=O)Nc3ccc4nccc(N5CCN(C)CC5)c4c3)ccnc12` [TCMDC-139384], the “% Inhibition” value is -27.38%.
In the case of `CC(C)(CNCc1ccc(F)c(F)c1)c1nc(-c2ccc(Cl)c(O)c2)c(-c2ccnc(N)n2)[nH]1` [TCMDC-141163], the “% Inhibition” value is reported as -6.922%.
Take `Cn1c(NC2CCN(CC3CCN(C(=O)/C=C/c4ccc(Cl)c(Cl)c4)CC3)CC2)nc2ccccc21` [TCMDC-140340]: the “% Inhibition” value is 94.55%.
As for `COc1ccc(N2CCN(CCCCNC(=O)c3ccc(/C=C/c4ccc(Cl)c(Cl)c4)cc3)CC2)c(OC)c1` [TCMDC-138175], the “% Inhibition” value is -78.16%.
`COc1cc(NCCCCCNc2cc(Cl)nc3ccccc23)nc2ccccc12` [TCMDC-139303]: the “% Inhibition” value is listed as -22.5%.
For the molecule `Cc1nc(N=C(N)N)nc2ccc(C(C)(C)C)cc12` [TCMDC-137936], the “% Inhibition” value was determined as -23.7%.
As to `Cc1cccc(-c2cccc3c(NC(=O)N4CCc5cc6nccc(N7CCN8CCC[C@H]8C7)c6cc54)cccc23)n1` [TCMDC-140053], the “% Inhibition” value is reported as -32.82%.
As to `N=C(N)c1ccc(NC(=O)Cc2nc3ccc(C(=N)N)cc3[nH]2)cc1` [TCMDC-131867], the “% Inhibition” value is listed as 10.64%.
On to `N#Cc1ccc(N(CC(=O)NCCc2ccc(F)cc2)CC2CC2)c2ccccc12` [TCMDC-135573], for which the “% Inhibition” value turned out to be -38.52%.
For `Cc1cc(N[C@@H](CC(C)C)C(=O)NCc2cccc(F)c2)nc(NCCc2ccccc2)n1` [TCMDC-134870] the value was 54.62%; for `Cc1cccc(CN2CCCN(Cc3ccc(C(=O)Nc4ccc(C)c(F)c4)cc3)CC2)c1` [TCMDC-136396], -4.425%.
For `O=C(/C=C/c1ccc(Cl)c(Cl)c1)NCCCCCCN1CCN(C(=O)Nc2ccc(Cl)c(C(F)(F)F)c2)CC1` [TCMDC-135836] the value was -47.93%; for `CCOc1ccc(C(C)NC(=O)c2ccc(OC)c(Br)c2)cc1OCC` (stereo not drawn) [TCMDC-124876], 88.58%.
As for `Cc1[nH]c(C)c(-c2ccc(Cl)cc2Cl)c(=O)c1Br` [TCMDC-137428], the “% Inhibition” value was 6.285%.
Turning to `CSCCCN1CCC(O)(c2ccc3oc(C(=O)Nc4ccc5sc(C)nc5c4)cc3c2)CC1` [TCMDC-124646], the “% Inhibition” value is listed as 11.7%.
In the case of `O=[N+]([O-])c1cccc(Nc2nccc(-c3cnn4ncccc34)n2)c1` [TCMDC-138697], the “% Inhibition” value is given as -28.72%.
For the molecule `COc1ccc2nccc([C@@H](O)CN3CCC(NC(=O)C(c4cc5ccccc5o4)N4CCN(c5ccc(F)cc5)CC4)CC3)c2c1` (stereo partly drawn) [TCMDC-140996], the “% Inhibition” value was -29.58%.
Under `CCC(C)NS(=O)(=O)c1ccc2nc(Nc3ccc(C)c(Cl)c3)n(C3CCCCC3)c2c1` (stereo not drawn) [TCMDC-136233] stands -49.77%; under `CN1CCCN(c2ccnc3cc4c(cc23)N(C(=O)c2ccc(Cl)cc2)CC4)CC1` [TCMDC-140240], 94.93%.
Regarding `O=C(C=Cc1cn(-c2ccccc2)nc1-c1cccs1)N1CCN(c2ccncc2)CC1` [TCMDC-125063], the “% Inhibition” value worked out at 51.82%.
On to `O=C(Nc1cccc(OC2CCN(Cc3ccccc3)CC2)c1)c1ccc(Cl)c(Cl)c1` [TCMDC-139542], for which the “% Inhibition” value is given as 5.419%.
As to `CC1(C)N=C(N)NC(NOCC=Cc2ccccc2)=N1` [TCMDC-131690], the “% Inhibition” value is listed as -2.035%.
As for `CCn1cc(C(=O)O)c(=O)c2cc(F)c(N3CCN(S(=O)(=O)c4ccc(N)cc4)CC3)cc21` [TCMDC-125809], the “% Inhibition” value is reported as 2.438%.
In the case of `O=C(CC(=O)Nc1cc(Cl)cc(Cl)c1)Nc1cc(Cl)cc(Cl)c1` [TCMDC-124303], the “% Inhibition” value is reported as 1.845%.
Under `Cc1ccc(Cl)cc1NC(=O)c1c(-c2ccccc2Cl)noc1C` [TCMDC-124175] stands -15.67%; under `CC(C)COc1ccc(Cl)cc1Cc1nc(-c2nc3c(CN4CCN(C)CC4)cccc3[nH]2)cs1` [TCMDC-132173], 82.6%.

Broadly, the % Inhibition is the relative decrease from the control value, in per cent.
